From the supplement of paper PMC10477191
± gives the standard deviation of the averaged measurements.

Test system: Drosophila ezoana antennal basiconic sensillum ab8
Assay: odor-evoked OSN spike response (post minus pre-stimulus); higher = stronger neuronal excitation
Conditions: odor dilution: 10^-4
Method: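 Single sensillum recordings from antennal basiconic sensilla of D. ezoana. A 500 ms pulse of odorant (10^-4 in mineral oil or DMSO) was delivered; the response is the change in action potential frequency between the 1 s pre- and post-stimulus windows (spikes/s).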

SMILES | odor-evoked OSN spike response [spikes/s]
CC(C)=O [acetone] | 66.9 ± 31
